Screening results deposited in PubChem BioAssay by National Center for Advancing Translational Sciences (NCATS).
Hits are enriched below; roughly 18% of the tested compounds scored in any of these assays.
TDP1 inh – inhibitors of human tyrosyl-DNA phosphodiesterase TDP1; Q9NUW8; recombinant TDP1, AlphaScreen DNA substrate cleavage; Potency, µM (titrated, usually from 130 µM), inactives show at the highest dose activity change, negative = inhibition, actives largely listed as inhibitors; 350,000 compounds, 0.28% hits; AID 485290; further: nearly all actives have a fitted effect of over 40% in size
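Tdp1 1 nM final; 15 min RT w/ cpd; substrate 15 nM, 5 min; beads 10 ug/ml, 10 min; AlphaScreen read. Neg ctrl: no enzyme.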
DT40 TDP1 no CPT – qHTS for Inhibitors of human tyrosyl-DNA phosphodiesterase 1 (TDP1): qHTS in cells in absence of CPT; DT40 Tdp1-/- hTDP1 cells, no CPT, ATP luminescence, 48 h; Potency, µM (highest dose often 46.2 µM), inactives show top-dose activity change, negative = growth inhibition, usual class: inhibitors; 420,000 compounds, 15% hits; AID 686978, 2013; further: nearly all actives have a fitted effect of over 55% in size
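Chicken DT40 Tdp1-/- cells complemented with human TDP1, screened without camptothecin (DMSO vehicle only), 400 cells/well. Compounds pin-transferred, cells incubated at 37 °C for at least 48 hr. Growth read as ATP-dependent luminescence (CellTiter-Glo, 30 min at RT).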
KAT2A inh – blocks human GCN5L2 histone acetyltransferase; Q92830; GCN5L2 HAT assay, ThioGlo1 CoA-SH fluorescence; Potency, µM (top dose mostly 58.9 µM), inactives show at the top dose activity change, negative = inhibition, most hits filed as inhibitors; 390,000 compounds, 0.21% hits; AID 504327
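qHTS, 1536-well. 20nM enzyme, pH 7.5 HEPES/EDTA/Tween-20 buffer; 15 min compound preinc., RT. Start: 75uM H3(1-25), 70uM AcCoA, 50uM ThioGlo1. Read Ex340/Em540 at t=0 (autofluorescence flag) and t=20 min.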
TDP1 cell CPT – growth inhibition of DT40 Tdp1-/-;hTDP1 cells with camptothecin (screen for TDP1 inhibitors); chicken DT40 Tdp1-/-;hTDP1 cells + 20 nM CPT, ATP luminescence, 48 h; Potency, µM (highest dose often 46.2 µM), for the others: top-dose activity change, negative = growth inhibition, most hits filed as inhibitors; 420,000 compounds, 12% hits; AID 686979; further: nearly all actives have a fitted effect of over 55% in size
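Chicken DT40 Tdp1-/- cells complemented with human TDP1, 400 cells/well, exposed to compounds plus 20 nM camptothecin for at least 48 h at 37 C; viability read as ATP content by CellTiter-Glo luminescence.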
VDR inhibitor – blocks the human vitamin D receptor; Potency, µM, inactives show max response, negative = inhibition, usual class: inhibitors; 400,000 compounds, 0.93% hits; VDR-SRC2-3 peptide fluorescence polarization, 2 h; AID 504847
Target sequence (P11473 whole entry, looked up): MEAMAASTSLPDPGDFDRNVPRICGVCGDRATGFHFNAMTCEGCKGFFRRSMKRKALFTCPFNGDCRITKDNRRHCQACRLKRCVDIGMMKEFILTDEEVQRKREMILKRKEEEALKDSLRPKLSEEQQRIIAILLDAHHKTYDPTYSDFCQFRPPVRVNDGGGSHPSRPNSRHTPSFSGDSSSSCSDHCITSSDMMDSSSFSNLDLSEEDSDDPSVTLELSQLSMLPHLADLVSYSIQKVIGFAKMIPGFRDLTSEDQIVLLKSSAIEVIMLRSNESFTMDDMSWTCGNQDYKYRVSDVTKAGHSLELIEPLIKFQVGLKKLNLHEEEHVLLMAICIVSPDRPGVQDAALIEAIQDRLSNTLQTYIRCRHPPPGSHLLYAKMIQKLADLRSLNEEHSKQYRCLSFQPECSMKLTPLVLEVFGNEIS
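Two reagent solutions held at 4 deg C in the dark were dispensed, compounds pinned at 23 nl, and the mixture incubated 2 h at room temperature. Read-out: fluorescence polarization of VDR–SRC2-3 peptide binding.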
PLK1 PBD block – inhibitors of human PLK1 polo-box domain binding; 360,000 compounds, 2.8% hits; Potency, µM, for inactives: max response, negative = inhibition, actives largely listed as inhibitors; Plk1 PBD binding of FITC phosphopeptide, fluorescence polarization; further: series mostly up to about 57 µM; nearly all actives have a fitted effect of over 65% in size
An asterisk follows results filed as active; ? = inconclusive; . = no result shown; [ ] = remark or other dose. The call rests on the fitted dose curve; in most records, active means well fitted curve in the direction sought with a large enough effect; inconclusive means small, poorly fitted or top-dose-only effect, or another doubt; inactive means no such curve, though single readings can be large; an effect the other way counts as inactive or inconclusive. On the % scale 0 is the no-effect control and ±100 the full control effect; potency means the concentration at half of the fitted maximal effect.

SMILES	TDP1 inh	DT40 TDP1 no CPT	KAT2A inh	TDP1 cell CPT	VDR inhibitor	PLK1 PBD block
COC(=O)Cn1c2ccccc2c2nc(=O)cc(C)n21	5%	-2%	-2%	5%	-21%	-25%
Cc1cc(C=NCCCO)c(C)n1-c1cc(Cl)ccc1Cl	5%	-21%	-3%	1%	8%	-10%
Cc1c(C(=O)NCc2ccc3c(c2)OCCO3)sc(=O)n1Cc1ccc(C(=O)N(C)C)cc1	.	?	.	?	.	-6%
CCOC(=O)C1=CN(Cc2ccco2)S(=O)(=O)NC1c1cccc(OC)c1 (centres undefined)	0%[56.1 µM]	-27%	-3%	?	-1%	-6%
CCOC(=O)C1(Cc2cccc(OC)c2)CCN(C/C=C/c2ccc(OC)cc2)CC1	.	5.2µM*	-4%	5.8µM*	4%	?
OC[C@H]1O[C@@H](n2cnc3c(=S)nc[nH]c32)[C@H](O)[C@@H]1O	.	11µM*	.	12µM*	.	.
COc1ccc(CCNc2c(C)c(C)nc3ncnn23)cc1	1%	2.6µM*	-7%	2.3µM*	-16%	-3%
Cc1ccc(N2CC(C(=O)Nc3ccc4c(c3)OCO4)CC2=O)cc1C (centres undefined)	-8%	-12%	-2%	?	7%	-6%
COc1ccc(-c2nc(C(=O)N3CCN(C)CC3)sc2-c2ccc(OC)cc2)cc1	22%	-20%	?	-9%	?	.
COc1ccc(C(=O)N/N=C(/C)c2ccc(N3CCCCC3)cc2)cc1	0%	?	-9%	?	?	30µM*
COc1ccc(C2C=C3CNS(=O)(=O)C3CC2OC(=O)c2cccc(C)c2)cc1 (centres undefined)	10%	.	.	.	-17%	.
CC(C)C[C@H](NC(=O)c1nc[nH]c1C(=O)N1CCc2ccccc2C1)C(=O)OC(C)(C)C	6%	?	4%	?	3%	-1%
COc1ccc(OCCNC(=O)c2ccc3nc(C)c(N(C)Cc4ccc(NC(C)=O)cc4)n3c2)cc1	.	16µM*	.	16µM*	.	4%
CCCNC(=S)N1CCC(NC(=O)C2CCCCC2)CC1	3%	?	-11%	16µM*	?	24µM*
COc1ccc(C(=O)CCc2ccc(OC)c(OC)c2)cc1	.	18µM*	.	?	-5%	-7%
Cn1nnnc1SCCCNCc1cc(Cl)ccc1OCc1ccccc1F	-3%	8.2µM*	-4%	21µM*	5%	.
OC[C@@H]1CN(Cc2cccc(C(F)(F)F)c2)C[C@H](n2cnc3c(NCc4ccc(F)cc4)ncnc32)O1	.	9.2µM*	.	18µM*	.	0%
N=C(N1CCCc2ccccc21)N1CCCc2ccccc21	.	21µM*	.	16µM*	4%	2%
COc1ccc(C)cc1Nc1n[n+](-c2ccccc2)c(-c2ccc(N(C)C)cc2)s1	.	21µM*	-12%	10µM*	3%	5%
COC(=O)c1ccc2nc(-c3ccc(F)cc3)c(Cc3ccccc3OC)n2c1	.	18µM*	.	21µM*	.	11%
CCN(CC)c1ccc(/C=N/NC(=O)CNC(=O)C2COc3ccccc3O2)c(O)c1 (centres undefined)	9%	3.3µM*	-18%	5.8µM*	-6%	3%
CC1Cc2nc(SCC(=O)N3CCN(c4ccccc4)CC3)n(C)c(=O)c2S1 (centres undefined)	8%	13µM*	3%	?	11%	-6%
CCOC(=O)c1cnc(N2CCN(c3ccc(C)cc3C)CC2)c2ccccc12	-5%	?	-10%	?	6%	.
Cc1ccc(S(=O)(=O)Nc2cccc3ccc[n+](C)c23)cc1	4%	.	.	.	.	.
COc1cccc(-c2cc(C(=O)NCc3ccco3)c3ccccc3n2)c1	.	?	-20%	12µM*	13%	-12%
SMILES	TDP1 inh	DT40 TDP1 no CPT	KAT2A inh	TDP1 cell CPT	VDR inhibitor	PLK1 PBD block
Cc1cc(=O)c(C(=O)c2ccccc2)c(C)o1	.	-10%	.	-3%	10%	-16%
CCCCCCCC(=O)N/N=C/c1ccc(Br)cc1	0%	15µM*	-2%	?	7%	0%
COc1cccc(-c2cc(C(=O)Nc3ccc(F)cc3)[nH]n2)c1	3%	16µM*	-5%	?	15%	.
COc1ccc(Nc2nc(N3CCN(S(C)(=O)=O)CC3)nc3ccccc23)c(OC)c1	.	?	-25%	?	6%	4%
O=C(COC(=O)Cn1cc(C(F)(F)F)ccc1=O)Nc1ccc(Br)cc1F	-13%	-3%	-9%	-30%	-2%	-4%
CCCN(CCC)CCCNC(=O)Cn1ncc2c3ccccc3n(Cc3ccccc3F)c2c1=O	3%	23µM*	-19%	16µM*	6%	.
CNC(=O)c1cc2cccc(OC)c2oc1=O	-2%	10%	3%	-7%	6%	-9%
O=C(NCc1cccs1)c1ccc(-c2ccc(F)c(F)c2)c2ccoc12	.	10µM*	.	12µM*	.	-6%
Cc1cccc(NC(=O)NCc2ccccn2)c1	0%[56.1 µM]	-3%	1%	5%	14%	-7%
O=S(=O)(c1ccc(Nc2ccc(-c3ccc4c(c3)OCCO4)nn2)cc1)N1CCCC1	6%	?	-15%	?	-21%	-9%
CCOc1ccccc1C(=O)NC(C(=O)Nc1ccccc1N1CCOCC1)C(C)C (centres undefined)	3%	?	-12%	?	4%	-11%
